Screens deposited in PubChem by Fisher Drug Discovery Resource Center.
NPYLR7 agonist – activates Aedes aegypti NPYLR7 receptor; HEK293T NPYLR7/Galpha15, GCaMP6s calcium fluorescence; activation, % at 10 µM; 270,000 tested, 0.15% active; AID 1259423; in the data active = activation above about 40%;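 also: 0% = vehicle and 100% = reference agonist at the receptor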
mcGAS inh – blocks mouse cGAS activity | Q8C6L5 | 160,000 tested, 0.15% active | recombinant cGAS, Kinase-Glo ATP depletion luminescence | AID 1259399 | inhibition, % at 12.5 µM;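 also: 0% = negative control wells and 100% = reference inhibitor with no enzyme activity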
hcGAS inh – inhibitors of human cGAS. recombinant h-cGAS, ATP depletion, Kinase-Glo luminescence. inhibition, % at 12.5 µM. 290,000 tested, 0.081% active. AID 1259398;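 also: 0% = vehicle reaction and 100% = reaction without DNA for no activity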
Target sequence (Q8N884 whole entry, looked up): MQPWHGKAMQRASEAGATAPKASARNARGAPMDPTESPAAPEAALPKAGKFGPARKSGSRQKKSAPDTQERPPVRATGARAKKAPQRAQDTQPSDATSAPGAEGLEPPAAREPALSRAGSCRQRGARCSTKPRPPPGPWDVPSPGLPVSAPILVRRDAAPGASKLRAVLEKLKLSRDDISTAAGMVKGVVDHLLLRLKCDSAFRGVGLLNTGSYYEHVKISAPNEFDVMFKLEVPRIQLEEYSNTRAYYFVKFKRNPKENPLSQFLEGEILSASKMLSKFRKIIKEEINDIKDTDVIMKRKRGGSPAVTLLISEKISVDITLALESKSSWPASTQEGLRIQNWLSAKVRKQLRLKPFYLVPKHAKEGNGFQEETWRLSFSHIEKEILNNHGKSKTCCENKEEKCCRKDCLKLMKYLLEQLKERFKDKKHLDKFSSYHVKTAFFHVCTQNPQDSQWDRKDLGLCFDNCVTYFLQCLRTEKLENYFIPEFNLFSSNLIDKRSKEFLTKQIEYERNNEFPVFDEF
* hit, by the source's call; . = no result given; ! = not confirmed by another sample. Only some compounds are listed: those with a hit (about 0.24% of all), similar ones and a draw of the others. Rule as the data show it, unless noted: active = inhibition above about 40%; inactive = the rest.

SMILES | NPYLR7 agonist | mcGAS inh | hcGAS inh
COc1cc(/C=C2\C(=N)N3N=CSC3=NC2=O)cc(Br)c1OC(=O)c1ccco1 | 49* | . | 6
COCCCN(CC(=O)N(CCc1c[nH]c2ccccc12)Cc1ccc(C(F)(F)F)cc1)C(=O)Nc1ccc(OC)cc1OC | -14 | 2 | 1
CCN1CCN(C(=O)c2ccc(Cn3ccsc3=NC(=O)c3ccc(OC)c(OC)c3)o2)CC1 | 45* | . | -16
COc1ccc(Br)cc1C1C(C#N)C(=N)SC(=N)C1C#N (centres undefined) | 4 | 17 | 4
O=C(O)c1ccc2c(c1)C1C=CCC1C(c1ccc(Br)cc1)N2 (centres undefined) | -7 | 100* | 77*
COc1cc(C=C(C#N)C(N)=O)cc(OC)c1O | 24 | . | 9
Nc1c2ccccc2nc2ccccc12 (tested in a mixture with another compound) | -26 | . | 55*
C#CCOCC(O)CN(Cc1ccc(F)cc1)Cc1ccc2c(c1)OCO2 (centres undefined) | 9 | 77* | -4
CCN(CC)CCNC(=O)c1c(C)[nH]c(/C=C2/C(=O)Nc3ccc(F)cc32)c1C | 60* | . | 10
FC(F)(F)c1ccc(-c2nc3ccc(Cl)cn3c2NCc2ccccc2)cc1 | 47* | -8 | -7
O=C(c1ccc(=O)[nH]c1)N(CCc1ccccc1)C1CCOC1 (centres undefined) | 1 | . | -4
O=C(NCc1ccco1)c1ccccc1N1CCC(NC(=O)C2CCCC2)CC1 | -1 | -5 | -4
N=C1C(c2nc3ccccc3s2)C(=O)CN1N1C(=O)c2ccccc2C1=O (centres undefined) | 3 | 43* | 11
Cc1cc(O)c(C=O)c2c1C(=O)Oc1c(COC(=O)/C=C/C(=O)O)c(O)c(C(=O)O)c(C)c1O2 | . | 67* | 69*
C=C(C)CN(CC)c1nc(-c2cc(Cl)cc(Cl)c2)nc2ccccc12 | -2 | 0 | 4
COc1cc(C=NNC(=O)c2ccccc2O)cc(Br)c1O | 0 | . | 0
Cc1nc(CCNC(=O)c2cc(C(C)C)on2)sc1C | 0 | . | -4
N#Cc1c(N)nc(SCC(=O)c2ccccc2)c(C#N)c1-c1ccc(O)cc1 | -4 | -3 | -1
N#C/C(=C\c1ccc(O)c(O)c1)C(=O)NCCCc1ccccc1 | 120* | 1 | 9
C/C(=N/N1CCOCC1)c1c(C(F)(F)F)[nH]n(-c2nc3ccccc3s2)c1=O | 0 | . | -4
O=C(c1ccc2oc(Cc3ccccc3)nc2c1)N1CCCC1c1ccc(F)cc1 (centres undefined) | 2 | -10 | -7
CCCCCc1ccc(C(=O)N2CCN(c3nc4nccc(-c5ccc(N6CCOCC6)cc5)n4n3)CC2)cc1 | 5 | -5 | -4
COc1ccc(N2C(=O)/C(=C\c3ccc[nH]3)N(C)C2=S)c([N+](=O)[O-])c1 | 46* | -8 | -4
CCOC(=O)c1nc2ccccc2nc1N1CCN(C(=O)N2CCOCC2)CC1 | 52* | . | -6
COC(=O)C1CCN(C(=O)Cn2cc(C(F)(F)F)cc(Cl)c2=O)CC1 | 1 | . | -12
SMILES | NPYLR7 agonist | mcGAS inh | hcGAS inh
C[n+]1c2cc(N)ccc2cc2ccc(N)cc21 | 120* | . | 68*
COc1ccc(CCNC(=O)c2ccc3c(c2)CCN3C(C)=O)cc1 | 8 | -6 | -5
Cc1nc(SCC(=O)Nc2ccnn2C2CCCC2)c2c(C)c(C)sc2n1 | 2 | . | -3
NC(=O)c1ncn(C2O[C@H](CO)[C@@H](O)[C@H]2O)c1N (some centres undefined) | 5 | . | -8
O=C(NCC1Cc2cccc(F)c2O1)c1ccc(F)cc1 (centres undefined) | 5 | -4 | -1
COc1ccc(CCNC(=O)c2ccc(-c3cc(-c4cccc(C(F)(F)F)c4)n[nH]3)cc2)cc1 | -2 | -9 | -11
CCCOc1ccc(C=O)c(O)c1 | 1 | . | 2
Cc1ccccc1-n1nc(C)c(CNC(=O)C2CCN(C(=O)OC(C)(C)C)CC2)c1C | -8 | -3 | -4
O=C(Cn1c(CO)cnc1SCc1ccccc1)NC1CC1 | 9 | . | -6
CCCOc1ccc(/C=C/C(=O)Nc2nccs2)cc1OC | -6 | -6 | -7
O=C(O)c1cccnc1S(=O)(=O)C(F)(F)F | 10 | . | -8
N#Cc1c(N)oc2c3c(c(O)cc12)C(=O)c1ccccc1C3=O | 2 | . | 48*
N#CC1C(=N)SC(=N)C(C#N)C1c1cc(Br)ccc1F (centres undefined) | 4 | 57* | 16
CCN1N=C(C)C(C)n2c1nc1c2c(=O)n(CCC(C)C)c(=O)n1C (centres undefined) | 1 | -7 | -1
NC(=O)c1cnc(Sc2ccc3[nH]c(=O)oc3c2)c(Cl)c1 | 16 | -15 | -8
Cc1cc(C)nc(SCc2cc(=O)c(OC(=O)Cc3ccc(Cl)cc3)co2)n1 | -10 | 31 | -1
OC[C@H]1OC([S-])[C@H](O)[C@@H](O)[C@@H]1O.[Au+] (some centres undefined) | -8 | 57* | 68*
CC(C)=CCCC1=CC[C@H](C(=O)O)[C@H](C(=O)O)C1 | 2 | -5 | -4
Cc1cc(O)c(CN2CCCCC2)c2c1C(=O)/C(=C/c1cc3ccccc3o1)O2 | 50* | -5 | -4
COc1ccc(CN2CCN(Cc3cccn3-c3ncccn3)CC2CCO)c(F)c1 (centres undefined) | -5 | . | 1
O=C(CN1CSCC1=O)Nc1nc2ccc3ccccc3c2s1 | -1 | . | 4
COCCN1CCN(c2nc(C(=O)N3CCCCC3)cs2)C1=O | -1 | . | -8
Cc1ccc(-n2[nH]c(C(=O)Nc3ccnc4ccnn34)cc2=O)cc1 | -1 | -7 | 68*
COc1ccc(NC(=O)c2ccc(NC(C)C)nc2)cn1 | 6 | -5 | -4
CCOC(=O)c1ccccc1-c1c2ccc(=N)cc-2oc2cc(N)ccc12 | 120* | -12 | -2
SMILES | NPYLR7 agonist | mcGAS inh | hcGAS inh
CCOc1ccc(-c2cnc(C3CCN(CCOC)CC3)[nH]2)cc1 | 10 | . | -11
Cc1cc(O)c(CN2CCN(CCO)CC2)c2c1C(=O)/C(=C/c1ccco1)O2 | 28 | -10 | -2
COc1ccc(C(=O)N[C@@H]2CCCCC2NC(=O)C2CCCN(C(=O)CCc3ccccc3)C2)cc1 (some centres undefined) | . | 79* | -2
COC(=O)c1cc(N)c(/C=C/c2cccs2)s1 | 184* | . | -7
CCOC(=O)C(C#N)=CNc1cnccn1 | 11 | -4 | -1
O=C(Cc1ccc2c(c1)CCO2)Nc1cccc(Br)c1 | -6 | . | 0
CCOC(=O)c1ccc(N=c2oc3ccccc3cc2-c2nc3ccccc3[nH]2)cc1 | 0 | -5 | -4
CN(C)c1ccc(/C=C2/C(=O)NC(=O)N(Cc3ccccc3)C2=O)cc1 | 5 | -3 | 11
CC1CN(c2ccc(NC(=O)C3CCCN(C(=O)C(C)(C)C)C3)cn2)CC(C)O1 (centres undefined) | 12 | . | -9
O=C(N[C@H](Cc1ccccc1)C(=O)N1CCC(C(=O)N2CCCCC2)CC1)C(Cl)Cl | 20 | -5 | -2
CN(C)CCNC(=O)CN1Cc2ccc(N3CCOCC3)nc2C1=O | 13 | -4 | -3
CCOc1ccc(N2C(=O)C(=Cc3ccc(O)c(OC)c3)SC2=S)cc1 | 1 | -8 | -6
Cc1cc([N+](=O)[O-])ccc1N1C(=O)/C(=C\c2ccncc2)N(C)C1=S | 20 | 13 | -6
CS(=O)(=O)N1CCN(CN2C(=O)C(=O)c3c(Cl)ccc(F)c32)CC1 | 4 | . | -6
